Compound activity from PubChem BioAssay.
The list is not random: actives were taken first. Their share in the collection is about 19%.
HT1080-NT tox: qHTS for induction of synthetic lethality in tumor cells producing 2HG: qHTS for the HT-1080-NT fibrosarcoma cell line; HT-1080-NT fibrosarcoma viability, CellTiter-Glo ATP luminescence, 48 h; Potency, µM (series often up to 46.1 µM), for the others: at the highest dose activity, negative = less viability, actives largely listed as cytotoxic; actives 1.6% (n = 360,000);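 further: NT is the 2HG producing partner of a matched IDH1 knockdown line; potency means the concentration at half of the fitted maximal effect; 0% = DMSO-treated cells and -100% = media-only wells without cells; nearly all actives have a fitted effect of over 55% in size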
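Luminescent CellTiter-Glo readout after 48 hours of compound exposure at 37 degrees C defined viability of HT-1080-NT cells. Activity was normalized to DMSO wells and cell-free media wells; concentration-response curves were fitted and assigned curve classes.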
IL1B secr inh: qHTS for Inhibitors of Inflammasome Signaling: IL-1-beta AlphaLISA Primary Screen; actives 4.7% (n = 360,000); activity change, % at 57.5 µM; AID 743279, 2014; THP-1 LPS/ATP IL-1B secretion, AlphaLISA, 16 h; stronger effect = lower value; in the data active means activity change below about -50%; inconclusive means mostly about -30% to -49%
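Secreted IL-1B measured by AlphaLISA bead assay after 16 h compound exposure of THP-1 cells; compounds (final up to 57.5 uM) added 1 h before LPS (250 ng/mL) and ATP (1.25 mM) stimulation; lower signal means less secretion.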
DT40 TDP1 CPT: qHTS for Inhibitors of human tyrosyl-DNA phosphodiesterase 1 (TDP1): qHTS in cells in presence of CPT; actives 12% (n = 420,000); AID 686979, 2013; chicken DT40 Tdp1-/-;hTDP1 cells + 20 nM CPT, ATP luminescence, 48 h; Potency, µM (doses to about 46.2 µM), for the others: at the top dose activity change, negative = growth inhibition, most hits filed as inhibitors; further: potency means the concentration at half of the fitted maximal effect; nearly all actives have a fitted effect of over 55% in size
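Chicken DT40 Tdp1-/- cells stably complemented with human TDP1 were seeded at 400 cells/well in medium containing 20 nM camptothecin, exposed to pin-transferred compounds, and grown at 37 °C for at least 48 hr. Viability was read as ATP luminescence.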
TDP1 cell noCPT: qHTS for Inhibitors of human tyrosyl-DNA phosphodiesterase 1 (TDP1): qHTS in cells in absence of CPT. DT40 Tdp1-/- hTDP1 cells, no CPT, ATP luminescence, 48 h. Potency, µM (series often up to 46.2 µM), for inactives: at the top dose activity change, negative = growth inhibition, hits mostly inhibitors. actives 15% (n = 420,000). AID 686978, 2013; further: potency means the concentration at half of the fitted maximal effect; nearly all actives have a fitted effect of over 55% in size
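DT40 Tdp1-/-;hTDP1 cells, no CPT (DMSO vehicle only), 400 cells/well; compounds pin-transferred; ≥48 hr, 37 °C; CellTiter-Glo 30 min RT dark, luminescence read.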
HT1080 IDH1KD tx: qHTS for induction of synthetic lethality in tumor cells producing 2HG: qHTS for the HT-1080-IDH1KD cell line | HT-1080 IDH1 knockdown viability, ATP luminescence, 48 h | Potency, µM (series often up to 46.1 µM), without a hit: at the highest dose activity, negative = toxicity, usual class: cytotoxic | actives 2% (n = 360,000);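 further: potency means the concentration at half of the fitted maximal effect; 0% = DMSO wells and -100% = cell-free medium wells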
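HT-1080-IDH1KD cells (IDH1 knocked down), 750/well in RPMI with 5% FBS, treated with compound 48 h at 37 degrees C. Viability by CellTiter-Glo luminescence, normalised to DMSO and no-cell wells; concentration-response curves classed.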
Numbers without * were called inactive; ? = inconclusive; . = no result shown; ! = not active in a repeat. Unless noted, the call rests on the fitted dose curve; in most records, active means well fitted curve in the direction sought with a large enough effect; inconclusive means small, poorly fitted or top-dose-only effect, or another doubt; inactive means no such curve, though single readings can be large; an effect the other way counts as inactive or inconclusive. Unless noted, on the % scale 0 is the no-effect control and ±100 the full control effect.

SMILES | HT1080-NT tox | IL1B secr inh | DT40 TDP1 CPT | TDP1 cell noCPT | HT1080 IDH1KD tx
CC(=O)c1ccc(S(=O)(=O)Nc2ccc(N3CCOCC3)cc2)cc1 | 4% | 5 | -2% | -18% | 1%
O=C(N1CCOCC1)N1[C@H](COCc2ccccc2)C=CS1(=O)=O | -5% | -13 | 5% | -16% | -3%
OCc1ccnc2c(O)cccc12 | -8% | 15 | ? | ? | -16%
Cc1ccccc1NC(=O)c1c(C)oc2ccc(O)c(CN3CCN(C)CC3)c12 | . | . | 16µM* | ? | .
O=C1c2ccccc2C(=O)N1c1cccc2cccnc12 | -4% | 35 | 1% | -8% | -2%
CCOC(=O)c1c(NC(=O)CN2CCC(C)CC2)sc(C)c1C | 8% | ? | -17% | ? | 22%
Cn1cc(CN2CCCC(CO)(Cc3ccccc3)C2)cn1 (centres undefined) | -15% | 32 | -13% | 0% | -6%
Cc1ccc(NC(=S)NCC2CCN(C(C)c3ccccc3)C2)cc1C (centres undefined) | 2% | -29 | 23µM* | 16µM* | 1%
O=C(CN1CCN(c2cccc(Cl)c2)CC1)NC1CCCc2ccccc21 (centres undefined) | ? | -73* | ? | ? | -14%
C[C@@H]1CCCCO[C@H](CN(C)S(=O)(=O)c2cccs2)[C@H](C)CN([C@@H](C)CO)C(=O)c2cc(NC(=O)NC3CCCCC3)ccc2O1 | -9% | -16 | 18µM* | 12µM* | -7%
O=C1Nc2ccccc2C1=Nc1cccc(Cl)c1 | 12% | 1 | -12% | -17% | 20%
Fc1ccc(Nc2nc(NCc3ccco3)nc3nccnc23)cc1 | . | . | -25% | -29% | .
O=[N+]([O-])c1ccc(/C=N/Nc2nc(-c3ccccc3)c3cc(Br)ccc3n2)o1 | 14% | -22 | 16µM* | 21µM* | 22%
CCOC(=O)c1ccc(NC(=O)CSc2cn(CC(=O)N3CCCC3)c3ccccc23)cc1 | . | . | ? | 18µM* | .
O=C(NNC(=O)c1ccc(S(=O)(=O)N2CCCCC2)cc1)c1ccc(F)cc1 | 12% | -1 | -2% | -13% | -6%
CCc1nc2c(cnn2-c2ccc(Cl)cc2)c(=O)n1-c1ccc2c(c1)OCCO2 | 13% | 12 | ? | 18µM* | 7%
COc1cc(/C=N/Nc2nc(N3CCCC3)nc(N3CCCC3)n2)ccc1O | -16% | -9 | -28% | ? | -6%
C=CCc1ccc(OCCOCCNCCCC)c(OC)c1 | -6% | -18 | ? | ? | 1%
Cc1cc(NC(=O)CN2C(=O)NC3(CCCCC3)C2=O)ccc1N1CCCC1 | 1% | -1 | -22% | ? | -3%
CC1(C)C2CCC1(C)C(NC(=O)/C=C/c1ccccc1)C2 (centres undefined) | -18% | -24 | ? | 18µM* | 2%
CCCCCCCCNC(C)C(O)c1ccc(SC(C)C)cc1 (centres undefined) | 23µM* | -86* | 18µM* | 16µM* | ?
CC(=O)N(c1ccc2oc(=O)sc2c1)S(=O)(=O)c1ccc(C(=O)O)cc1 | 1% | 12 | 1% | -16% | 0%
Cc1ccc(C2=NS(=O)(=O)N(C)C(C(=O)Nc3ccc4c(c3)OCO4)=C2)cc1 | -21% | 11 | ? | ? | -13%
CCCn1c(C)cc(C(=O)COC(=O)c2cc(S(=O)(=O)NCC(C)C)c(Cl)cc2Cl)c1C | -1% | -3 | ? | 15µM* | 1%
Cn1c2ccccc2c2cc(/C=N/NC(=O)c3ccccc3F)ccc21 | ? | -2 | 23µM* | ? | 18µM*
SMILES | HT1080-NT tox | IL1B secr inh | DT40 TDP1 CPT | TDP1 cell noCPT | HT1080 IDH1KD tx
Cc1csc2nc(COc3ccc(NC(=O)C(C)C)cc3)cc(=O)n12 | . | . | -2% | -27% | .
COCc1nnc(NC(=O)c2ccc(S(=O)(=O)N3CCCCCC3)cc2)o1 | -25% | 15 | -29% | ? | ?
NC(=O)SCC(=O)Nc1ccc(Cl)c(Cl)c1 | -20% | -103* | 9.2µM* | 23µM* | ?
CCn1c(=N)n(CC(O)c2ccccc2)c2ccccc21 (centres undefined) | 1% | -5 | -9% | -28% | -5%
Cc1cc(OCC(=O)OCC(=O)N(C)C2CCS(=O)(=O)C2)ccc1Cl (centres undefined) | -4% | 19 | 12% | -4% | 7%
COc1cccc(/C=C2\SC(=S)N(c3cccnc3)C2=O)c1OC | 9% | 34 | 0% | 4% | 7%
COc1ccc(CNC(=O)COC(=O)c2cccs2)cc1 | 5% | 33 | 27% | 2% | 10%
COc1cccc(N=Nc2ccc(O)c3ncccc23)c1 | ? | 14 | 2.6µM* | 2.6µM* | ?
O=C(N/N=C/c1ccc(O)cc1)c1cc(-c2ccccc2)nc2ccccc12 | -25% | 26 | ? | ? | -27%
Cc1ccc(CSC2=Nc3ccccc3C3=NC(CC(=O)NC4CCCCC4)C(=O)N23)cc1 (centres undefined) | . | . | 1.2µM* | 1.2µM* | .
CCn1c(C)nc2cc(C(=O)OC(C(F)(F)C(F)F)C(F)(F)C(F)F)ccc21 | 3% | 2 | ? | 18µM* | 10%
Cc1cc2cc(CNC(=O)c3ccc(C)c([N+](=O)[O-])c3)ccc2[nH]1 | -1% | -21 | 21µM* | 10µM* | -3%
CCOc1ccc(C2CC(=O)c3c([nH]c(C(=O)OCC4CCCCC4)c3C)C2)cc1 (centres undefined) | . | . | ? | 18µM* | .
COCCN1CCN(c2cc(-c3ccccc3)nc3cc(-c4cccc(F)c4)nn23)CC1 | ? | -79* | 8.2µM* | 9.2µM* | ?
COc1cccc(NC(=O)CSc2nc3ccc(NC(=O)c4ccco4)cc3s2)c1 | . | . | 13µM* | 18µM* | .
O=C(C[C@@H]1C/C=C/CC[C@@H](Cc2ccc(F)cc2)C(=O)O[C@@H](c2ccccc2)CNC1=O)NCCO | -16% | -6 | ? | 18µM* | -1%
